The list is not random: actives were taken first. Their share in the collection is about 2.8%.
KKLEB tox: CF airway cell cytotoxicity counter-screen; KKLEB CF airway cells viability, ATPlite luminescence, overnight; stronger effect = lower value; cells stimulated with P. aeruginosa culture filtrate; activity change (cytotoxicity), % at 5 µM; hit rate 0.36% among 360,000;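 active means corrected activity change at or below -50% at 5 µM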
CF NFkB block: inhibitors of cystic fibrosis induced NF-kB; KKLEB NF-kB-GFP reporter, PAF-induced, GFP fluorescence overnight; inhibition, % at 5 µM; hit rate 0.86% among 360,000; AID 588850;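 active means at least 50% inhibition at 5 µM, scaled per plate between neutral and stimulator controls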;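 further: PAF is a Pseudomonas aeruginosa culture filtrate used as stimulus; plate controls were PAF-stimulated DMSO wells for no effect and unstimulated DMSO wells for full effect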
Peg3 prom inh-1: Peg3 promoter activity inhibition; HeLa PEG-Prom luciferase reporter, luminescence, overnight; inhibition, % at 20 µM; hit rate 1.7% among 360,000;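 active means inhibition of at least 50% at 20 µM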
MITF TRPM1 inh: reduces MITF-dependent TRPM1 promoter luciferase signal. SK-MEL-5 TRPM1 promoter luciferase, 24 h. inhibition, % at 12.5 µM. hit rate 0.83% among 330,000. AID 488899;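 active means mean inhibition across replicates of 60% or more, whatever share of single replicates reaches that level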
Shn3 3UTR inh: Schnurri-3 reporter inhibition in Clone20 osteoblasts; Clone20 osteoblast Shn3 3'UTR firefly luciferase, 24 h; inhibition, % at 12.5 µM; hit rate 0.52% among 360,000; AID 588674;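 active means mean inhibition of at least 75% with every replicate also reaching 75%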;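 further: 0% = median of neutral control wells and 100% = pilot-screen positive control compound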
HIF-2a inh: HIF-2a inhibition; 786-0 RCC cells HIF-2a reporter, luciferase luminescence, overnight; inhibition, % at 18.8 µM; hit rate 0.72% among 360,000; AID 624352;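 active means inhibition of the luminescence signal of 40% or more relative to plate controls, in a single-dose primary screen at 18.75 µM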
Peg3 prom inh-2: confirmation of Peg3 promoter inhibitors. HeLa PEG-Prom luciferase reporter, luminescence, overnight. shares compounds with Peg3 prom inh-1. hit rate 84% among 1,300. inhibition, % at 20 µM;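 active means at 20 µM dose, 40% or more inhibition averaged across four replicates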
Active calls of the source: *; u = inconclusive; x = not tested or not shown.

SMILES	KKLEB tox	CF NFkB block	Peg3 prom inh-1	MITF TRPM1 inh	Shn3 3UTR inh	HIF-2a inh	Peg3 prom inh-2
CC(C)(C)c1ccc(C(=O)N2[C@H](COCc3ccccc3)C=CS2(=O)=O)cc1	-1	13	-5	x	12	-9	x
COc1ccc(CCNC(=O)C(=O)NCC2CCCN2S(=O)(=O)c2ccccc2)cc1OC (stereo not drawn)	8	-7	56*	-2	22	19	58*
Cc1ccc(NC(=O)CN(C)C(=O)c2cc(S(=O)(=O)N(C)C)ccc2N2CCCC2)cc1	8	4	13	4	-6	18	x
O=C(/C=C/c1ccc(F)cc1)NC(=S)N1CCCCC1c1cccnc1 (stereo not drawn)	2	-2	1	3	-3	0	x
CC(Sc1nc2ccccc2c(=O)n1CC1CCCO1)C(=O)N(C)Cc1ccccc1 (stereo not drawn)	-8	6	17	-6	-6	11	x
C/C(N)=C(/C#N)C(=O)CSc1nnnn1-c1ccc(C)cc1	-10	8	-82	-20	-13	-118	x
CN(CC(=O)Nc1ccc(F)cc1)C(=O)CN1C(=O)NC(CCc2ccccc2)C1=O (stereo not drawn)	2	6	1	x	5	-1	x
Cc1ccc(C(=O)N/C(=C\c2ccc(-c3cccc([N+](=O)[O-])c3)o2)C(=O)NCCCN(C)C)cc1	-12	16	87*	13	12	-10	93*
COc1cccc(/C=C2/Sc3ccc(C(=O)NCCCN4CCCC4)cc3NC2=O)c1	-3	-12	78*	55	-9	7	94*
CCN(CC)C(=O)Cn1cc(C(=O)C(=O)Nc2ccc3c(c2)OCCO3)c2ccccc21	-31	17	-147	-81	-41	-192	x
O=C(C[C@@H]1C/C=C\C[C@@H](Cc2ccc(F)cc2)C(=O)OC[C@@H](Cc2ccccc2)NC1=O)N[C@H](CO)Cc1ccccc1	6	3	63*	-3	10	8	23
Cc1cc2cc(C)c3nnc(SCC(=O)Nc4ccc(S(=O)(=O)N5CCCCC5)cc4)n3c2cc1C	-18	6	69*	-6	27	23	5
Cc1cccc(C(=O)O/N=C(\N)c2ccccn2)c1	-20	-16	56*	35	46	32	40*
Cc1cc2c(cc3c(=O)n(CC(=O)NCCCN4CC(C)CC(C)C4)ncn32)s1 (stereo not drawn)	10	7	-9	-10	9	-5	x
N=c1n(CC(=O)c2ccc([N+](=O)[O-])cc2)c2ccccc2n1Cc1ccccc1	-31	3	66*	85*	16	12	42*
COc1ccccc1NS(=O)(=O)c1cc(NC(=O)c2[nH]c(C)c(C(C)=O)c2C)ccc1N1CCOCC1	12	-6	7	25	-6	-6	x
N=c1n(CC(=O)c2ccc([N+](=O)[O-])cc2)c2ccccc2n1Cc1ccc(Cl)cc1	-36	7	109*	92*	3	10	97*
CCC(C)(C)c1ccc(Oc2ccc(N)cc2)cc1	4	-28	72*	98*	88*	88*	91*
CCC(=O)Nc1nc(C)c(-c2csc(Nc3cccc(C(=O)O)c3)n2)s1	10	4	-39	3	-13	-14	x
COc1cccc(C(=O)N2CCC(C(=O)NCc3ccco3)CC2)c1	6	10	9	-1	-1	1	x
CCCN(CCC)S(=O)(=O)c1ccc(Cl)c([N+](=O)[O-])c1	-50*	60*	94*	17	10	34	40
c1ccc(SC23CCCCN(CCC2)[C@]32CO2)cc1 (stereo partly drawn)	x	x	x	x	x	2	x
Cc1cc(Sc2ncnc(N)c2[N+](=O)[O-])ncn1	5	66*	106*	78*	99*	16	100*
C/C(=N\NC(=O)c1nnn(-c2nonc2N)c1CN1CCc2ccccc21)c1ccccc1O	-28	28	55*	30	u	8	66*
CN(C)CC1CCC/C(=C\c2ccc(OC(=O)c3ccc(Cl)cc3)cc2)C1=O (stereo not drawn)	-8	-18	105*	92*	46	17	100*
O=C(c1cc(-c2ccccn2)nc2ccc(Cl)cc12)N1CCN(CCc2ccccc2)CC1	-18	4	51*	13	10	17	36
Oc1c(Br)cc(/C=N/Nc2ccc(Cl)nn2)cc1Br	30	-20	-3	2	-12	22	x

Screening data deposited in PubChem BioAssay by several laboratories.
